# Screen size: about 1,200 compounds; about 10 (0.8%) were called active. Inconclusive results (about 4%) are left out. The list comes from a sample in which actives are over-represented; it also holds similar structures and randomly drawn compounds. A number with no mark means an inactive call. Calls follow the shape of the dose curve; as a rule, active = well fitted inhibition curve with a large enough effect; inconclusive = small, poorly fitted or top-dose-only effect; inactive = no such curve, though single readings can be large or run the other way.
# Assay: qHTS Assay to Find Inhibitors of Chronic Active B-Cell Receptor Signaling: Hit Validation in OCI-Ly3 Assay
# Details: OCI-Ly3 IkB-luciferase reporter, Chroma-Glo luminescence, 4 h; series mostly up to 46.1 µM; activity change, negative = inhibition: at the top concentration
# Source text: Diffuse large B-cell lymphoma (DLBCL) is the most common category of non-Hodgkin lymphoma, with ~20,000 new cases per year in the United States. DLBCL should be regarded as a collection of different neoplasms. Microarray gene expression analysis has defined two principal types of DLBCL, named for their similarity to normal B cell stages or activation states: a germinal center B-cell (GCB) type, and an activated B-cell (ABC) type. In ABC-DLBCL, a constitutive high-level activity of the NF-kappaB family of transcription factors has been observed (1) and NF-kappaB target genes are more highly expressed in ABC primary tumors than in GCB tumors. Functional studies have shown a constitutive high-level activity of the IkappaB (inhibitor of kappa-B) kinase (IKK) complex. […] Further analysis of DLBCL primary tumors for NF-kappaB target gene expression imply that although CARD11 is required for constitutive IKK activity in all ABC-DLBCL lines, mutations in CARD11 may be the root cause of IKK activation only in lines or tumors with such mutations. In other words, CARD11 mutations may explain NF-kappaB activation in only 10% of ABC-DLBCL cases. […] This process has been termed 'chronic active BCR signaling' (CABS). The goal of this screen is to find small-molecule inhibitors of the CABS pathway found in ABC-DLBCL lines using a cell-based assay that measures IkappaBalpa stability, which has already been extensively validated in the OCI-Ly3 line (PubChem AID:445; REF: 4). […] Hits from the primary screen were tested in this selectivity secondary assay. NIH Molecular Libraries Probe Production Network [MLPCN] NIH Chemical Genomics Center [NCGC] MLPCN Grant: R03 DA031086 PI Name: Dr. R. Eric Davis
# Cells were seeded in 1536-well plates at 5000 cells/3ul in IMDM medium containing 0.5% FBS, w/o phenol red, L-glutamine, 25 mM HEPES, 3 mg/ml sodium bicarbonate. After centrifugation for 1 min. at 1000 rpm, 23 nl of compounds or DMSO were delivered to each well using a pin tool. Then 1ul 80ng/ml doxycycline was dispensed into white solid 1536-well plates and the plates were incubated at 37C/5% C02 in a cell incubator for 4 hrs. Then 4 ul Chroma-Glo luminescent substrate mix (Promega) was added to each well. The plate was incubated at R.T. for 10-15 min. The plates were measured on a ViewLux plate reader for green luminescence (540/20 nm filter) and red luminescence (618/8 nm filter). The green and red luminescent signals were corrected for red and green luminescence filter overlap using previously determined filter calibration constants (determined using the procedure outlined in the Promega Technical Manual). The %Activity was determined from the ratio of corrected green/red luminescent values. Green luminescent and ratio %Activity was determined by normalizing to the difference in signal between basal cells (0% Activity) and cells incubated with 10 uM of the proteasome inhibitor MG-132 (100% Activity). Red luminescent %Activity was normalized to the difference between red luminesence in basal cells (0%Activity) and zero luminescence (-100% Activity). Concentration-response curves were fitted to the signals arising from the green luminescence (I-kappa-B-alpha-luciferase fusion; IkB-luc) and the red luminescence (unfused luciferase; luc) as well as the calculated ratio. The concentration-effect curves were then classified based on curve quality (r2), response magnitude and degree of measured activity. Compounds were then categorized based on their concentration-response curves for all three datasets (Ikb-luc, luc and ratio).
# % is scaled to controls: 0 for no effect and ±100 for the full control effect; potency is read from the fitted curve at half-maximal effect.
SMILES,"activity change, negative = inhibition [%]",Potency
Cc1ccc(NC(=S)N/N=C/c2c(Cl)cccc2Cl)c(C)c1,-4.26,–
CCOc1ccc(C(=O)NC(=S)Nc2cccc(S(=O)(=O)NC3=NCCC3)c2)cc1,-4.42,–
Oc1ccc(-c2nnc(Nc3cccc(O)c3)c3ccccc23)cc1,-1.7,–
COc1cc(/C=C/c2ccc3cccc(O)c3n2)c(Br)cc1O,31,–
Oc1cccc(/C=N/Nc2ccc(Cl)nn2)c1O,–,20.6 µM (active)
O=C(N/N=C/c1cccs1)c1cc(-c2ccncc2)nc2ccccc12,-3.1,–
C[C@]12C=CC(=O)C=C1CC[C@@H]1[C@@H]2[C@@H](O)C[C@@]2(C)[C@H]1CC[C@]2(O)C(=O)COC(=O)CCC(=O)O,-1.59,–
CCN(CC)c1ccc(-c2nn3c(-c4n[nH]c5c4CCC5)nnc3s2)cc1,-7.08,–
COc1ccc(C2=Nn3c(nnc3-c3ccccc3OC)SC2)cc1OC,-2.26,–
Cc1ccc(/C=C/C(=O)c2nc3ccccc3[nH]2)cc1,-4.37,–
S=c1nc2ccccc2c2nc(-c3ccccc3Br)[nH]n12,83.2,–
Cc1ccc(O)c(N=Nc2nccs2)c1,–,16.4 µM (active)
COc1cc(C(=O)Nc2nc(C)c(Cc3ccc4c(c3)OCO4)s2)cc(OC)c1OC,-6.45,–
CCOC(=O)CSc1nc(C)c2cccc(C)c2n1,0.225,–
COc1cc(C(=O)N2CCN(c3cc(Cl)ccc3Cl)CC2)cc(OC)c1OC,-4.65,–
COc1cc(/C=C/c2ccc3cccc(O)c3n2)cc(Br)c1OC,–,10.3 µM (active)
COc1ccc(CN2C[C@H]3CCCN3c3cc(Br)ccc3S2(=O)=O)cc1,-3.64,–
COc1ccccc1-c1cc(C(=O)NCCc2ccccc2)no1,-4.78,–
Cc1cc(Cl)n2c(nc3cc(F)c(F)cc32)c1C#N,0.844,–
COc1cc2c(cc1OC)C(c1cc3cc(OC)c(OC)cc3[nH]c1=O)N(C(=O)C1CC1)CC2 (configuration not stated),-0.249,–
Fc1cccc2sc(Nc3nnc(-c4ccccc4)o3)nc12,21.3,–

SMILES,"activity change, negative = inhibition [%]",Potency
COc1ccccc1NC(=O)N1CCC(c2nc3cc(C)c(C)cc3[nH]2)CC1,-3.12,–
CCOC(=O)C1CCN(S(=O)(=O)c2c(Cl)ccc3nonc23)CC1,1.28,–
O=[N+]([O-])c1cccnc1SCc1c(F)cccc1Cl,-1.19,–
CCCNS(=O)(=O)c1cccc(C(=O)OCc2cc(=O)oc3cc(OC)ccc23)c1,-16.4,–
O=C(CSc1cccc[n+]1[O-])c1cc(Cl)ccc1Cl,-6.48,–
O=C(N/N=C/c1ccc(O)cc1)c1[nH]c2ccc(Br)cc2c1-c1ccccc1,-7.64,–
CCc1ccccc1NC(=S)N=Nc1c(O)n(C)c2ccc(S(=O)(=O)N3CCOCC3)cc12,-9.04,–
CCOCCOC(=O)c1[nH]c2c(c1C)C(=O)CC(c1ccccc1)C2 (configuration not stated),-0.56,–
Cc1[nH]n(C(N)=S)c(=O)c1N=Nc1ccc2ccccc2c1,-3.53,–
COc1ccc(C(=O)c2ccc(N(C)C)cc2)c2ccccc12,-4.15,–
COc1ccc(C(=O)/C=C/c2ccc(O)cc2)c2c1CC(O)C(C)(C)O2 (configuration not stated),-0.966,–
Cc1cccc(NS(=O)(=O)c2ccc(-c3cnc(C4CC4)o3)cc2)c1C,-14.9,–
COc1ccc2c(c1)sc1nc(-c3ccccc3)cn12,16.8,–
Cc1cccc(Cn2cc(/C=C/[N+](=O)[O-])c3ccccc32)c1,-2.08,–
Cc1ccc(NC(=S)NNC(=S)Nc2ccc(C)cc2C)cc1,-5.8,–
CCCCC[C@H](O)/C=C/[C@@H]1[C@@H](C/C=C\CCCC(=O)O)[C@@H](O)C[C@H]1O,-0.871,–
CCCSc1nc(C)c(C(C)=O)cc1C#N,-0.455,–
COc1ccc(NC(=O)C(=O)NCC2CCCN2S(=O)(=O)c2ccc(C)cc2)cc1 (configuration not stated),-2.59,–
CCc1nc2ccccc2c(C(=O)OCc2nc3ccccc3c(=O)[nH]2)c1C,-2.85,–
CCOc1cc(/C=C2\CN(C)C/C(=C\c3ccc(O)c(OCC)c3)C2=O)ccc1O,-16.9,–
Cc1ccc2[nH]c(-c3cccc(F)c3)cc(=O)c2c1,-3.54,–
